Source: PubChem BioAssay (NCI)
About 83,000 compounds went through this panel and 20% of them were active in at least one assay; those are over-represented in the sample as a whole.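 Each cell line was grown in a 96-well plate and treated with one concentration of compound for 48 hours. Values below 10 were considered active.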 Calls of active or inactive are those of the source.

Assays:
Experiment in all cases: NCI-60 one-dose screen, 48 h (100 = growth as untreated, 0 = no growth, -100 = all killed)
SK-MEL-2 melanoma = conditions: 10 µM unless noted
EKVX NSCLC = conditions: 10 µM unless noted
SN12C renal = conditions: 10 µM unless noted
UO-31 renal = conditions: 10 µM unless noted
TK-10 renal = conditions: 10 µM unless noted
ACHN renal = conditions: 10 µM unless noted
CAKI-1 renal = conditions: 10 µM unless noted
A498 renal = conditions: 10 µM unless noted
CCRF-CEM leukemia = conditions: 10 µM unless noted
MOLT-4 leukemia = conditions: 10 µM unless noted
SR leukemia = conditions: 10 µM unless noted
RPMI-8226 leukemia = conditions: 10 µM
OVCAR-8 ovarian = conditions: 10 µM unless noted
OVCAR-5 ovarian = conditions: 10 µM unless noted
OVCAR-4 ovarian = conditions: 10 µM unless noted
SK-OV-3 ovarian = conditions: 10 µM
IGROV1 ovarian = conditions: 10 µM unless noted
OVCAR-3 ovarian = conditions: 10 µM unless noted
HS 578T breast = conditions: 10 µM unless noted
NCI/ADR-RES ovarian = conditions: 10 µM unless noted

Measured: growth

Cc1cc[n+](CCc2ccccc2)cc1
inactive: SK-MEL-2 melanoma 107% | EKVX NSCLC 80.6%

Cc1nc(NN)c([N+](=O)[O-])c(NN)n1
active: CCRF-CEM leukemia -28.1%
inactive: SK-MEL-2 melanoma 104% | EKVX NSCLC 112% | SN12C renal 103% | UO-31 renal 94.5% | TK-10 renal 118% | ACHN renal 110% | CAKI-1 renal 99.1% | A498 renal 142% | MOLT-4 leukemia 89.6% | SR leukemia 73.5% | RPMI-8226 leukemia 82.5% | OVCAR-8 ovarian 102% | OVCAR-5 ovarian 92.8% | OVCAR-4 ovarian 114% | SK-OV-3 ovarian 121% | IGROV1 ovarian 108% | OVCAR-3 ovarian 99.9% | HS 578T breast 139% | NCI/ADR-RES ovarian 119%

O=[N+]([O-])c1cc2c(cc1Br)-c1ccccc1C2
inactive: SK-MEL-2 melanoma 101% | EKVX NSCLC 77.6% | SN12C renal 85.1% | UO-31 renal 70.5% | TK-10 renal 126% | ACHN renal 94.2% | CAKI-1 renal 76.4% | A498 renal 95.1% | CCRF-CEM leukemia 70.9% | MOLT-4 leukemia 88.8% | SR leukemia 82.7% | RPMI-8226 leukemia 80.7% | OVCAR-8 ovarian 97.3% | OVCAR-5 ovarian 124% | OVCAR-4 ovarian 48.5% | SK-OV-3 ovarian 90% | IGROV1 ovarian 87.1% | OVCAR-3 ovarian 102% | HS 578T breast 94% | NCI/ADR-RES ovarian 81.6%

COc1ccc(-c2nc3sccn3c2/C=C/C(=O)c2cc(OC)c(OC)c(OC)c2)cc1OC
inactive: EKVX NSCLC 34.3% | SN12C renal 40.3% | UO-31 renal 14% | TK-10 renal 82.6% | ACHN renal 21.4% | CCRF-CEM leukemia 21.6% | MOLT-4 leukemia 31.4% | SR leukemia 14.6% | RPMI-8226 leukemia 10.9% | OVCAR-8 ovarian 25.6% | OVCAR-5 ovarian 79.1% | OVCAR-4 ovarian 21.9% | SK-OV-3 ovarian 26.3% | IGROV1 ovarian 34.1%
active: SK-MEL-2 melanoma -7.87% | CAKI-1 renal 3.29% | A498 renal -2.58% | OVCAR-3 ovarian 2.79% | HS 578T breast 3.84% | NCI/ADR-RES ovarian -9.5%

Cn1cc(C(=O)NCCC(=N)N)cc1NC(=O)CN=C(N)N
inactive: SK-MEL-2 melanoma 105% | EKVX NSCLC 103% | SN12C renal 95.6% | UO-31 renal 84% | TK-10 renal 109% | ACHN renal 102% | CAKI-1 renal 99.1% | A498 renal 108% | CCRF-CEM leukemia 100% | MOLT-4 leukemia 103% | SR leukemia 104% | RPMI-8226 leukemia 110% | OVCAR-8 ovarian 106% | OVCAR-5 ovarian 88.9% | OVCAR-4 ovarian 105% | SK-OV-3 ovarian 110% | IGROV1 ovarian 106% | OVCAR-3 ovarian 112% | HS 578T breast 92.4% | NCI/ADR-RES ovarian 94.2%

O=C1/C(=C/c2ccc(Oc3ccccc3)cc2)N=C(c2ccccc2)N1CCc1cccs1
inactive: SK-MEL-2 melanoma 75.5% | EKVX NSCLC 95.7% | SN12C renal 91.3% | UO-31 renal 67.6% | TK-10 renal 80.6% | ACHN renal 96.1% | CAKI-1 renal 67.9% | A498 renal 59.7% | CCRF-CEM leukemia 79.1% | MOLT-4 leukemia 62.8% | SR leukemia 81% | RPMI-8226 leukemia 69.7% | OVCAR-8 ovarian 88.6% | OVCAR-5 ovarian 109% | OVCAR-4 ovarian 78% | SK-OV-3 ovarian 106% | IGROV1 ovarian 71.5% | OVCAR-3 ovarian 106% | HS 578T breast 58.7% | NCI/ADR-RES ovarian 83.9%

COc1ccc(-c2csc3c2-n2cccc2C3=O)cc1O
inactive: SK-MEL-2 melanoma 26.9% | EKVX NSCLC 56% | SN12C renal 29.6% | UO-31 renal 31.5% | TK-10 renal 51.3% | ACHN renal 31.7% | CAKI-1 renal 43.1% | A498 renal 38.5% | OVCAR-5 ovarian 84.5% | OVCAR-4 ovarian 37.4% | IGROV1 ovarian 20.3% | HS 578T breast 32.7%
active: CCRF-CEM leukemia 0.363% | MOLT-4 leukemia -10.8% | SR leukemia -6.8% | RPMI-8226 leukemia -19.8% | OVCAR-8 ovarian 5.09% | SK-OV-3 ovarian 1.75% | OVCAR-3 ovarian -38.7% | NCI/ADR-RES ovarian -25.4%

CC1SC(c2ccc(Cl)cc2)N(CCc2cccs2)C1=O (stereo unspecified)
inactive: CCRF-CEM leukemia 10.1%
active: SK-MEL-2 melanoma -72.8% | EKVX NSCLC -12.5% | SN12C renal -75.6% | UO-31 renal 1.81% | TK-10 renal -16.5% | ACHN renal -6.58% | CAKI-1 renal -33.6% | A498 renal -13.7% | SR leukemia -1.75% | RPMI-8226 leukemia -10.3% | OVCAR-8 ovarian 4.04% | OVCAR-5 ovarian 8.29% | OVCAR-4 ovarian 8.71% | SK-OV-3 ovarian 5.5% | IGROV1 ovarian 4.04% | OVCAR-3 ovarian -30.3% | HS 578T breast -16% | NCI/ADR-RES ovarian -11%

COc1ccc(C(=O)COc2cccc(/C=C3\CSc4ccc(C)cc4C3=O)c2)cc1
active: CCRF-CEM leukemia -9.38% | MOLT-4 leukemia -7.35% | SR leukemia -7.75% | RPMI-8226 leukemia -23.5%
inactive: SK-MEL-2 melanoma 79.5% | EKVX NSCLC 106% | SN12C renal 91.7% | UO-31 renal 78.5% | TK-10 renal 101% | ACHN renal 101% | CAKI-1 renal 91.6% | A498 renal 112% | OVCAR-8 ovarian 66.4% | OVCAR-4 ovarian 90.2% | SK-OV-3 ovarian 107% | OVCAR-3 ovarian 97.5% | HS 578T breast 110%

O=C(COc1cccc(/C=C2\COc3ccccc3C2=O)c1)c1ccccc1
active: CCRF-CEM leukemia -32.7% | MOLT-4 leukemia -21.9% | SR leukemia -62.4% | RPMI-8226 leukemia -51.1% | HS 578T breast -28.2%
inactive: SK-MEL-2 melanoma 70.7% | EKVX NSCLC 84% | SN12C renal 84.9% | UO-31 renal 75.1% | TK-10 renal 92.2% | ACHN renal 86.8% | CAKI-1 renal 53.2% | A498 renal 86.9% | OVCAR-8 ovarian 19.1% | OVCAR-4 ovarian 79.2% | SK-OV-3 ovarian 98.7% | OVCAR-3 ovarian 80.3%

COc1ccccc1CNCCCCCCCCCCCCN1C(=O)c2ccc3c4c(ccc(c24)C1=O)C(=O)N(CCCCCCCCCCCCNCc1ccccc1OC)C3=O
inactive: SK-MEL-2 melanoma 107% | EKVX NSCLC 109% | SN12C renal 74.1% | UO-31 renal 109% | ACHN renal 78.4% | CAKI-1 renal 102% | CCRF-CEM leukemia 50.4% | MOLT-4 leukemia 64.6% | OVCAR-5 ovarian 100% | OVCAR-4 ovarian 92.3% | SK-OV-3 ovarian 117% | IGROV1 ovarian 83% | OVCAR-3 ovarian 44.5% | NCI/ADR-RES ovarian 85%
active: TK-10 renal -46.7% | A498 renal -60.4% | RPMI-8226 leukemia 2.41% | OVCAR-8 ovarian -60.9% | HS 578T breast -9.15%

COc1cccc(C2C3=C(COC3=O)N(CCO)c3cc4c(cc32)OCO4)c1 (stereo unspecified)
active: A498 renal -5.85% | OVCAR-3 ovarian -64.9% | HS 578T breast 2.25% | NCI/ADR-RES ovarian -16.2%
inactive: SK-MEL-2 melanoma 33% | EKVX NSCLC 36.2% | SN12C renal 46.7% | UO-31 renal 57.7% | TK-10 renal 59.8% | ACHN renal 48.4% | CAKI-1 renal 30% | CCRF-CEM leukemia 21.3% | MOLT-4 leukemia 27.1% | RPMI-8226 leukemia 31.4% | OVCAR-8 ovarian 42.3% | OVCAR-5 ovarian 35.6% | OVCAR-4 ovarian 40.6% | SK-OV-3 ovarian 20.8% | IGROV1 ovarian 30.4%

O=C1C=CC(=O)N1CCCCCCCCCCN1C(=O)C=CC1=O
inactive: SK-MEL-2 melanoma 96% | EKVX NSCLC 97.8% | SN12C renal 94.8% | UO-31 renal 48.2% | TK-10 renal 106% | ACHN renal 80.3% | CAKI-1 renal 15.2% | A498 renal 147% | CCRF-CEM leukemia 16.5% | SR leukemia 29.1% | RPMI-8226 leukemia 52.9% | OVCAR-8 ovarian 78.2% | OVCAR-5 ovarian 103% | OVCAR-4 ovarian 102% | SK-OV-3 ovarian 126% | IGROV1 ovarian 69.5% | OVCAR-3 ovarian 38.2% | HS 578T breast 67.4% | NCI/ADR-RES ovarian 73.1%

Cc1cc(C)c(S(=O)O)c(C)c1
inactive: SK-MEL-2 melanoma 97.8% | EKVX NSCLC 105% | SN12C renal 108% | UO-31 renal 110% | TK-10 renal 104% | ACHN renal 103% | CAKI-1 renal 99% | A498 renal 92.7% | CCRF-CEM leukemia 94% | MOLT-4 leukemia 109% | SR leukemia 102% | RPMI-8226 leukemia 102% | OVCAR-8 ovarian 115% | OVCAR-5 ovarian 114% | OVCAR-4 ovarian 111% | IGROV1 ovarian 129% | OVCAR-3 ovarian 120% | HS 578T breast 104% | NCI/ADR-RES ovarian 97%

O=C1CN2CCC1C/C2=C\c1ccnc2c(Cl)cccc12 (stereo unspecified)
active: SR leukemia -24%
inactive: SK-MEL-2 melanoma 85.8% | EKVX NSCLC 95.7% | SN12C renal 94.3% | UO-31 renal 75.5% | TK-10 renal 127% | ACHN renal 91.2% | CAKI-1 renal 93.9% | A498 renal 159% | CCRF-CEM leukemia 96.8% | RPMI-8226 leukemia 62.2% | OVCAR-8 ovarian 99.4% | OVCAR-5 ovarian 103% | OVCAR-4 ovarian 93.6% | SK-OV-3 ovarian 94.1% | IGROV1 ovarian 95.3% | OVCAR-3 ovarian 123% | HS 578T breast 219% | NCI/ADR-RES ovarian 101%

Cc1nc(NC(=O)COc2cccc(/C=C3\COc4ccccc4C3=O)c2)sc1C
inactive: A498 renal 87.2% | SK-OV-3 ovarian 92.2%
active: SK-MEL-2 melanoma -77% | EKVX NSCLC -23.3% | SN12C renal -46.1% | UO-31 renal -80.1% | TK-10 renal -74.1% | ACHN renal -96.9% | CAKI-1 renal -94.3% | CCRF-CEM leukemia -74.7% | MOLT-4 leukemia -36.8% | SR leukemia -69.5% | OVCAR-8 ovarian 7.04% | OVCAR-3 ovarian -83.3% | HS 578T breast -33.7%

CCN1CCN(c2nc3ccccc3c3c(=O)c4cc(F)ccc4sc23)CC1
inactive: SK-MEL-2 melanoma 98.8% | EKVX NSCLC 82.8% | SN12C renal 80.7% | UO-31 renal 44% | TK-10 renal 85.2% | ACHN renal 59.4% | CAKI-1 renal 67.9% | A498 renal 28.9% | CCRF-CEM leukemia 68.5% | MOLT-4 leukemia 27.9% | RPMI-8226 leukemia 65.5% | OVCAR-8 ovarian 71% | OVCAR-5 ovarian 79.8% | IGROV1 ovarian 57% | OVCAR-3 ovarian 71% | HS 578T breast 62.1% | NCI/ADR-RES ovarian 78.3%
active: SR leukemia 0.85%

Cc1cc(=O)c2c(C)ccc(C)c2[nH]1
inactive: SK-MEL-2 melanoma 104% | EKVX NSCLC 102% | SN12C renal 101% | UO-31 renal 86.8% | TK-10 renal 108% | ACHN renal 102% | CAKI-1 renal 108% | A498 renal 108% | CCRF-CEM leukemia 102% | MOLT-4 leukemia 100% | SR leukemia 110% | OVCAR-8 ovarian 94.5% | OVCAR-5 ovarian 97.3% | SK-OV-3 ovarian 107% | IGROV1 ovarian 103% | OVCAR-3 ovarian 169% | HS 578T breast 108% | NCI/ADR-RES ovarian 100%
